About 7,900 targets were measured; listed, in parts, are those with a hit and a random draw of the rest. About 0.6% of all pairs of compound and target were hits. A number with no mark means an inactive call.
What was measured:
Assay in all cases: log2 fold change, soluble protein after heating vs DMSO (PISA); higher = thermal stabilisation; K562 cells, 10 uM, 30 min; active = over 0.2 and 3.5 SD of the protein, either way, in both replicates (recomputed)
[1] = compound: CS(=O)(=O)c1ccc(-c2cnc(N)c(C(=O)Nc3ccccc3)n2)cc1
Summary of the method: (§1)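 Soluble protein was defined as the supernatant after 21,000xg for 90 min. It came from K562 cells at 2×10^6 cells/mL given 10 μM compound for 30 min, heated in aliquots for 3 min across 48°C-58°C, pooled, and extracted in PBS with 0.5% NP-40 at 4°C, and was quantified by TMTpro 16plex LC-MS/MS with equalised channel sums. Thermal stability against control samples, from duplicates, is reported as log2 fold change.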

crizotinib = compound: C[C@@H](Oc1cc(-c2cnn(C3CCNCC3)c2)cnc1N)c1c(Cl)ccc(F)c1Cl [crizotinib]
Summary of the method: as §1

[2] = compound: C[C@@H]1COCCN1C2=NC(=NC(=C2)C3(CC3)S(=O)(=O)C)C4=C5C=CNC5=CC=C4
Summary of the method: as §1

[3] = compound: C[C@H](C1=CC=C(C=C1)C(=O)NC2=C3C=CNC3=NC=C2)N
Summary of the method: as §1

duvelisib = compound: C[C@H](Nc1ncnc2nc[nH]c12)c1cc2cccc(Cl)c2c(=O)n1-c1ccccc1 [duvelisib]
Summary of the method: as §1

gandotinib = compound: Cc1cc(Nc2cc(CN3CCOCC3)c3nc(C)c(Cc4ccc(Cl)cc4F)n3n2)n[nH]1 [gandotinib]
Summary of the method: as §1

tozasertib = compound: Cc1cc(Nc2cc(N3CCN(C)CC3)nc(Sc3ccc(NC(=O)C4CC4)cc3)n2)n[nH]1 [tozasertib]
Summary of the method: as §1

[4] = compound: Cc1cc(SCc2sc(-c3ccc(C(F)(F)F)cc3)nc2C)ccc1OCC(=O)O
Summary of the method: as §1

doramapimod = compound: Cc1ccc(-n2nc(C(C)(C)C)cc2NC(=O)Nc2ccc(OCCN3CCOCC3)c3ccccc23)cc1 [doramapimod]
Summary of the method: as §1

ispinesib = compound: Cc1ccc(C(=O)N(CCCN)[C@@H](c2nc3cc(Cl)ccc3c(=O)n2Cc2ccccc2)C(C)C)cc1 [ispinesib]
Summary of the method: as §1

Chain of UniProt Q8N2W9 (Q8N2W9 whole entry, looked up): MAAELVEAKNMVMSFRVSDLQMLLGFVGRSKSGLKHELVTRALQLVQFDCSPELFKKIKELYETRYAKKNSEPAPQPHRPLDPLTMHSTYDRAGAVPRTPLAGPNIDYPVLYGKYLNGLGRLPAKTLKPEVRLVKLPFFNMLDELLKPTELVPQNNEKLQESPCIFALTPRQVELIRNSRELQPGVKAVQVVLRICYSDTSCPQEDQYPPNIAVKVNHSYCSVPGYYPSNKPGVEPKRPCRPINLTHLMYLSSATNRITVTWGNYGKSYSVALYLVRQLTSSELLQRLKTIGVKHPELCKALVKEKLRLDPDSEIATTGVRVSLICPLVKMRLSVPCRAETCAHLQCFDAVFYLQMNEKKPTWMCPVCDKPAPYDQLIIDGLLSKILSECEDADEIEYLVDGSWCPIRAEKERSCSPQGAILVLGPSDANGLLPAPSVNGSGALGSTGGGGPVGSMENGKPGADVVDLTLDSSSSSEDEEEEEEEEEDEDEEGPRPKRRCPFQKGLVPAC
Chain of UniProt Q9UHX1 (Q9UHX1 whole entry, looked up): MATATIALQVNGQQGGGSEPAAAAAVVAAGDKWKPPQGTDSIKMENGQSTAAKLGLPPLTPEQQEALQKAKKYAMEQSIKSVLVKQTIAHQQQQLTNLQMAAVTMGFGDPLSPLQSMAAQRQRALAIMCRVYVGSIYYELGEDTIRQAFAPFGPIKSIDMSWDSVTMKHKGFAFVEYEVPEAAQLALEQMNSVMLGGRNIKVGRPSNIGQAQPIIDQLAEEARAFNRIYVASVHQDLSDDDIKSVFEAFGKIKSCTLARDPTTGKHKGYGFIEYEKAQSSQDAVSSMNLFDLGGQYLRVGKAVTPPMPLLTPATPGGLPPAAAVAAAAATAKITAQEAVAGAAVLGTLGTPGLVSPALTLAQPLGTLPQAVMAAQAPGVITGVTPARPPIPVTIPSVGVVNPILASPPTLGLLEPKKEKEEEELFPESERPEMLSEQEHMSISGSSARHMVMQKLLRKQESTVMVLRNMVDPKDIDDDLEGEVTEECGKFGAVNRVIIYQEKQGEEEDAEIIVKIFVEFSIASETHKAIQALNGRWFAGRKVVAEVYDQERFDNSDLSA
Chain of UniProt P27815 (P27815 whole entry, looked up): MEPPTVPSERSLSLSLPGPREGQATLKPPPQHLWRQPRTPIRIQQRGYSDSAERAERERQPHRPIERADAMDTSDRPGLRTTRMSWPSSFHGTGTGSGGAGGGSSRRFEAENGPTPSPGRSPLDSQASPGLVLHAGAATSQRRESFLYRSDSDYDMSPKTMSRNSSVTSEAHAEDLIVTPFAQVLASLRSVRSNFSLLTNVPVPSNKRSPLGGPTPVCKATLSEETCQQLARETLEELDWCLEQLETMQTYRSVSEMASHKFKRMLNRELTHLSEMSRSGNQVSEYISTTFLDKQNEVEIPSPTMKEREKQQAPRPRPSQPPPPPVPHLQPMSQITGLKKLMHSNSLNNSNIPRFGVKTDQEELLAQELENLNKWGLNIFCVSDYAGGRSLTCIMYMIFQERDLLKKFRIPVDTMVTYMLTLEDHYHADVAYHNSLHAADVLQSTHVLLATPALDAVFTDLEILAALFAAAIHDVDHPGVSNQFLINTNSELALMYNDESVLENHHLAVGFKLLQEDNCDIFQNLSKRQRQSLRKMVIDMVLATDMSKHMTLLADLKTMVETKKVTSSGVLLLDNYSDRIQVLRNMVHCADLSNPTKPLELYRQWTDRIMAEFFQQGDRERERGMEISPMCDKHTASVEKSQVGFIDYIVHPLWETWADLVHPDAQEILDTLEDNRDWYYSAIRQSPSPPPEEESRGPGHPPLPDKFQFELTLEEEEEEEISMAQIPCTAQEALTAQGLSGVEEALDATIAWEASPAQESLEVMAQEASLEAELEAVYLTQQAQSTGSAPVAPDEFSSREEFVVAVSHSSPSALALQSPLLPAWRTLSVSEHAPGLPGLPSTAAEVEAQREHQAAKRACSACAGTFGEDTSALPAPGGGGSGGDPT
Chain of UniProt O94806 (O94806 whole entry, looked up): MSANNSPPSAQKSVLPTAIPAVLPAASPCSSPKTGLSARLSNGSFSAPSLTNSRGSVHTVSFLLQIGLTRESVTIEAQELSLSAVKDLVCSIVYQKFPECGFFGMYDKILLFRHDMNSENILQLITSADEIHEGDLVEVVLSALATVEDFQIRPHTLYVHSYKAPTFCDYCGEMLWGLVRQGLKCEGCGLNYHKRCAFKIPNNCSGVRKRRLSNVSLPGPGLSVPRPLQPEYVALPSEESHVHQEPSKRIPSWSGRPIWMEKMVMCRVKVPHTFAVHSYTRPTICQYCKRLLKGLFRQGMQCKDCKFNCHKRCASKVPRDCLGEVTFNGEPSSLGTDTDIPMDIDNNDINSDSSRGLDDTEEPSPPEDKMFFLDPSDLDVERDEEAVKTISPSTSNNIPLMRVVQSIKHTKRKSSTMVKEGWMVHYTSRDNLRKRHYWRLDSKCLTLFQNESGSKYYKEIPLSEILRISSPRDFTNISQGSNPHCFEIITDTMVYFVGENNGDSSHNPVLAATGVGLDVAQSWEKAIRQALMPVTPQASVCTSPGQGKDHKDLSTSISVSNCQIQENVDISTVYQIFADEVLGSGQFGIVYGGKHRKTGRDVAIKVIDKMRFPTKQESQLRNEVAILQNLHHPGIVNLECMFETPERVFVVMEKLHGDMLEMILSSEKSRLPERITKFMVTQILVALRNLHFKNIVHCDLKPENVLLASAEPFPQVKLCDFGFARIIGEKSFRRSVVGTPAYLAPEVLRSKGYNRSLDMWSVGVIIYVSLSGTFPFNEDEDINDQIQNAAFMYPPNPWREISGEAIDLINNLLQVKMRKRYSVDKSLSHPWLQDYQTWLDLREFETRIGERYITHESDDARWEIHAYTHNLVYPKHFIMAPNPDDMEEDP
Chain of UniProt Q15172 (Q15172 whole entry, looked up): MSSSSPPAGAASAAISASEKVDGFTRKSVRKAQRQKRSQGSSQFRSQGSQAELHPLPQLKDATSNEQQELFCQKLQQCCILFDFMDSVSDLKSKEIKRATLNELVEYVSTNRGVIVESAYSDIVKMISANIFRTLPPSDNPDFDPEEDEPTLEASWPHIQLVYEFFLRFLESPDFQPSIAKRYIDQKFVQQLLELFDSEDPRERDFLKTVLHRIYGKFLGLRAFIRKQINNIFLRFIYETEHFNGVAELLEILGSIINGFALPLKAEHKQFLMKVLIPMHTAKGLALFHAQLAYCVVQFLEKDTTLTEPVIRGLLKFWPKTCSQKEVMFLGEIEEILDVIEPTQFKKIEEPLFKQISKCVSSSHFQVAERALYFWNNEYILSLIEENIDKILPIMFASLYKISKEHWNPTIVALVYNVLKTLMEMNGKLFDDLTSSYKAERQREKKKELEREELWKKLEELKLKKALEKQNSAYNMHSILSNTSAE
Chain of UniProt Q14289 (Q14289 whole entry, looked up): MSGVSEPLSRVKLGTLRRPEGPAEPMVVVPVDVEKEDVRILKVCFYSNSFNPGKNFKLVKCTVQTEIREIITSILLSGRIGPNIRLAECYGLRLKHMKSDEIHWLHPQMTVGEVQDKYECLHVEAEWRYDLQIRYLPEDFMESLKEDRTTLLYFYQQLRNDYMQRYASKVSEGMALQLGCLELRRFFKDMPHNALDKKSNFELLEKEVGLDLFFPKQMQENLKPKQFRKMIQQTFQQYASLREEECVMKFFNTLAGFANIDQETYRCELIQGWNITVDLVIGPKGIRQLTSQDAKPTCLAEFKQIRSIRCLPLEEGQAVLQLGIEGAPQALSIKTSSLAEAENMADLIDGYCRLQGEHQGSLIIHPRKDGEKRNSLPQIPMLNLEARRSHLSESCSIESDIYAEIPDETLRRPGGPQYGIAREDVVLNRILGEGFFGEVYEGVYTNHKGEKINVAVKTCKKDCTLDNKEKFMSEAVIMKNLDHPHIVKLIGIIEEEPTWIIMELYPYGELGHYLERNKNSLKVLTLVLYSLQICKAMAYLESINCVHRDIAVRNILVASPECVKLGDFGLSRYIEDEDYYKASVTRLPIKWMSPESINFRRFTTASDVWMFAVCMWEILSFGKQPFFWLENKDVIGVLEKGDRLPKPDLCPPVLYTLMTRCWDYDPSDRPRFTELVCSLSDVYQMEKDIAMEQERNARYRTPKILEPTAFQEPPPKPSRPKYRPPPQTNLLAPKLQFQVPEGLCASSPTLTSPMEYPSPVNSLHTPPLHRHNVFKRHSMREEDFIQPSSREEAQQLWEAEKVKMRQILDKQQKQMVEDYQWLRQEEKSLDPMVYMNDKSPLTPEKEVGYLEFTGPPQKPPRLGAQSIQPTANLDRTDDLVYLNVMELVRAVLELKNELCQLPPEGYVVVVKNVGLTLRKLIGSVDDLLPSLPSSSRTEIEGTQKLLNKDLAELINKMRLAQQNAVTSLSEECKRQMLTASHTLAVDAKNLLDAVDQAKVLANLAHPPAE
Chain of UniProt P41247 (P41247 whole entry, looked up): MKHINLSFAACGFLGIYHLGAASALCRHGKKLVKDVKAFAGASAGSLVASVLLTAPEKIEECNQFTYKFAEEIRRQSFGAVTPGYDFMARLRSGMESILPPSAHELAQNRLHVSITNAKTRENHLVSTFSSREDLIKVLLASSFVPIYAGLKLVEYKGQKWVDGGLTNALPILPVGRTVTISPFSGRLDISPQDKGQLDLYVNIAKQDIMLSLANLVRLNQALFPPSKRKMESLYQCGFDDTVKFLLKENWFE
Chain of UniProt Q14442 (Q14442 whole entry, looked up): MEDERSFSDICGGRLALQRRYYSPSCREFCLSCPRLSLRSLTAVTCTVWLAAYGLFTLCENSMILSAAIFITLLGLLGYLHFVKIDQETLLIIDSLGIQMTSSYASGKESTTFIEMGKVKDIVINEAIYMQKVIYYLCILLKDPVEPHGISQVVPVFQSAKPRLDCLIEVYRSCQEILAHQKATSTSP
Chain of UniProt Q15126 (Q15126 whole entry, looked up): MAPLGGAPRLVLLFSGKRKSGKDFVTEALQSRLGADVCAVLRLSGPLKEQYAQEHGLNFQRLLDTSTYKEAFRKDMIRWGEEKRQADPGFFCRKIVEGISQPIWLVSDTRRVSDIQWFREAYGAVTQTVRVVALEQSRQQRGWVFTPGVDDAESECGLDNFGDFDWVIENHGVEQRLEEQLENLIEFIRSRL

| Target | log2 fold change [1] | log2 fold change (crizotinib) | log2 fold change [2] | log2 fold change [3] | log2 fold change (duvelisib) | log2 fold change (gandotinib) | log2 fold change (tozasertib) | log2 fold change [4] | log2 fold change (doramapimod) | log2 fold change (ispinesib) |
| --- | --- | --- | --- | --- | --- | --- | --- | --- | --- | --- |
| PMM2 (UniProt O15305) | 0.006 | 0.08 | 0.013 | 0.012 | 0.056 | -0.045 | -0.017 | -0.031 | -0.015 | 0.009 |
| PPP2R5A (UniProt Q15172) | -0.018 | -0.154 | 0.014 | 0.022 | 0.033 | -0.21 | -0.049 | 0.072 | -0.019 | -0.056 |
| PSMA3 (UniProt G3V4X5) |  | -0.277 |  |  |  |  |  |  | 0.149 | -0.081 |
| PRKD3 (UniProt O94806) | -0.132 | -0.292 |  | -0.189 | 0.033 | 0.092 |  | 0.039 | -0.088 | -0.237 |
| PPP2R5C isoform 2 (UniProt Q13362) |  | 0.243 |  |  |  |  |  |  | 0.052 | 0.023 |
| PMS2CL (UniProt Q68D20) |  |  | -0.091 |  |  |  |  |  |  | 0.105 |
| PIM1 isoform 2 (UniProt P11309) |  |  |  |  |  | -0.084 |  |  |  |  |
| POLR2E (UniProt P19388) |  | 0.112 | -0.027 | 0.14 | -0.001 | 0.157 | 0.02 | 0.089 | -0.078 | -0.058 |
| PHLDB1 isoform 2 (UniProt Q86UU1) |  | -0.307 | 0.058 | -0.043 | -0.759 (active) | -0.281 | -0.126 | 0.108 | 0.032 | -0.053 |
| PDE4DIP (UniProt E9PS60) |  | -0.225 |  | 0.212 |  |  |  |  | 0.102 |  |
| PSMC1 (UniProt G3V4X1) |  |  |  | 0.099 |  | 0.066 |  |  |  |  |
| PSMD8 (UniProt K7ERW6) |  | -0.021 |  |  |  |  | -0.231 |  | 0.066 |  |
| PIGH (UniProt Q14442) |  | -0.037 | -0.012 | -0.179 | -0.034 | 0.036 | 0 | 0.04 | -0.062 | 0.033 |
| PDE4A (UniProt P27815) |  | 0.055 | -0.102 | -0.171 |  |  | 0.027 |  | 0.065 | -0.098 |
| PSD3 (UniProt Q9NYI0) |  | 0.071 |  | -0.047 |  |  |  |  | -0.02 | -0.075 |
| PPP2R5B (UniProt Q15173) |  |  |  |  | 0.16 | -0.277 |  | -0.002 |  |  |
| PTK2B (UniProt Q14289) | -0.029 |  | -0.03 | 0.234 | 0.182 | -0.03 | -0.067 | 0.016 |  | -0.233 |
| PHRF1 (UniProt Q9P1Y6) |  |  |  |  |  |  |  |  |  | -0.296 |
| PTEN isoform 2 (UniProt P60484) |  | 0.077 |  |  |  | 0.312 |  |  | 0.001 | 0.024 |
| PCBP2 (UniProt F8VZX2) |  | -0.273 |  | 0.234 | -0.147 |  |  | 0.065 | -0.107 | -0.124 |

| Target | log2 fold change [1] | log2 fold change (crizotinib) | log2 fold change [2] | log2 fold change [3] | log2 fold change (duvelisib) | log2 fold change (gandotinib) | log2 fold change (tozasertib) | log2 fold change [4] | log2 fold change (doramapimod) | log2 fold change (ispinesib) |
| --- | --- | --- | --- | --- | --- | --- | --- | --- | --- | --- |
| PCF11 (UniProt O94913) |  | -0.137 |  | 0.211 |  | -0.149 |  |  | 0.051 | -0.533 |
| PEX5 isoform 4 (UniProt P50542) | -0.091 |  | -0.016 | 0.15 | -0.379 |  | -0.013 | -0.047 |  | -0.078 |
| PUF60 isoform 2 (UniProt Q9UHX1) |  |  |  | -0.591 | 0.163 |  | 0.193 | 0.04 |  | 0.173 |
| PRKD2 (UniProt M0R346) | -0.025 |  | 0.241 |  |  | 0.109 |  |  |  |  |
| PIAS4 (UniProt Q8N2W9) |  | -0.178 | 0.047 |  | 0.036 | -0.013 | -0.009 | 0.021 | 0.061 | -0.278 |
| PCNX1 (UniProt Q96RV3) |  |  | 0.257 |  |  |  | 0.071 |  |  |  |
| PRR14L (UniProt Q5THK1) |  |  |  | -0.072 |  | -0.084 | -0.247 |  |  |  |
| PSMD8 (UniProt K7EK21) |  |  |  | 0.485 |  |  |  |  |  |  |
| POLB (UniProt P06746) | -0.078 |  | -0.003 | 0.036 | -0.178 | 0.081 | 0.077 | -0.045 |  | -0.1 |
| PSMC3 (UniProt E9PLG2) | 0.206 | 0.168 | 0.101 |  | 0.245 |  | -0.288 | -0.101 | -0.058 |  |
| PPP1R12C (UniProt Q9BZL4) | -0.016 |  | -0.198 |  | -0.011 | -0.001 | 0.091 | 0.018 |  | -0.009 |
| PLCXD1 (UniProt Q9NUJ7) |  |  |  |  |  |  |  |  |  | -0.145 |
| PNPLA4 (UniProt P41247) | 0.319 | -0.651 (active) |  | 0.559 | -0.095 |  | -0.005 | 0.117 | 0.895 (active) | -0.093 |
| PMVK (UniProt Q15126) | 0.088 |  | 0.02 | 0.083 | -0.055 | -0.705 (active) | -0.186 | 0.333 |  |  |
| PTPA (UniProt A6PVN8) | -0.116 |  | 0.083 | 0.1 | -0.002 | -0.048 | -0.069 | -0.203 |  | -0.04 |
| PI4K2B (UniProt Q8TCG2) | 0.06 | -0.184 |  | 0.118 | 0.132 | -0.045 | -0.168 | -0.016 | 0.01 | -0.355 (active) |
| PAN2 (UniProt Q504Q3) |  |  |  |  | -0.032 |  |  | 0.299 |  |  |
| PSMA3 (UniProt H0YJ03) |  | 0.081 |  | 0.099 | 0.092 |  | -0.049 | -0.07 | 0.072 | -0.213 |
| PUM1 (UniProt Q14671) |  | -0.079 |  | -0.362 | -0.187 | 0.207 | 0.019 | 0.203 | 0.041 |  |

— the supplement of paper PMC10849652
